In PubChem BioAssay (NCATS):
Results filed as inconclusive are left out. Where a call stands in place of a potency, no number is given. Calls of active or inactive are those of the source. Calls come from the whole dose curve; as a rule, active = well fitted inhibition curve with a large enough effect; inconclusive = small, poorly fitted or top-dose-only effect; inactive = flat fitted curve, though single readings scatter.

Biological target: Voltage-gated inwardly rectifying potassium channel KCNH2 (Homo sapiens) (UniProt Q12809)
Sequence (Q12809 whole entry, looked up): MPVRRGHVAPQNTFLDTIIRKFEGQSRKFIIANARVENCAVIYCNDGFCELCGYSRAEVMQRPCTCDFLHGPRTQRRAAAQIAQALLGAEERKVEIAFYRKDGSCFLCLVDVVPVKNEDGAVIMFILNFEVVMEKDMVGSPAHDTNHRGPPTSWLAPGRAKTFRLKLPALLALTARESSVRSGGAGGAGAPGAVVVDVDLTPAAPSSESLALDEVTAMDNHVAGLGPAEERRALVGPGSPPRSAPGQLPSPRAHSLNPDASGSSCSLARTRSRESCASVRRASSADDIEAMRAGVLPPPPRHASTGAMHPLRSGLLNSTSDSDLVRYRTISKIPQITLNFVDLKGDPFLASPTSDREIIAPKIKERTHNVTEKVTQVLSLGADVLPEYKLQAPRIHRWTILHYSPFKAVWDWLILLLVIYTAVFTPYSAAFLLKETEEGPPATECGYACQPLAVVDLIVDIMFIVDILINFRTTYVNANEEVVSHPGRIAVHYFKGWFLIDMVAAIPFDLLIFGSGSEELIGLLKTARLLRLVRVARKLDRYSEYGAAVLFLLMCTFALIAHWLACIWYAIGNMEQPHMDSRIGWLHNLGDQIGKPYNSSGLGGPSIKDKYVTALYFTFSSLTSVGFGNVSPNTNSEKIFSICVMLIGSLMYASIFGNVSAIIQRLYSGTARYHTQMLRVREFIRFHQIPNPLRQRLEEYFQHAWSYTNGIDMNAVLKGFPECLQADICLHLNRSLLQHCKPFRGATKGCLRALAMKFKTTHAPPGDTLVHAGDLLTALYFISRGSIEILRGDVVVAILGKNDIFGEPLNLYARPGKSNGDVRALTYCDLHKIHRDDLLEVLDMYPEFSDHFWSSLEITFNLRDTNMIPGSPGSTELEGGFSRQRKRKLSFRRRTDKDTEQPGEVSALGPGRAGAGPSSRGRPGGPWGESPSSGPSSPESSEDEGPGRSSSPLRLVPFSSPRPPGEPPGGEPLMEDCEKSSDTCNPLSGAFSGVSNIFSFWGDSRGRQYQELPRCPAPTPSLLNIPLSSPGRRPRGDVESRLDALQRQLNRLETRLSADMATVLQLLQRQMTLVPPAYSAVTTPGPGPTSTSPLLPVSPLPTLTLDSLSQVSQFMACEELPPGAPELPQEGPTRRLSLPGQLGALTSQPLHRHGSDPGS
Assay: qHTS Assay for Small Molecule Inhibitors of the Human hERG Channel Activity (AID 588834);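 note: top concentration of the series differs between compounds; lower thallium flux fluorescence means stronger hERG block; nearly all actives have a fitted effect of over 50% in size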
Conditions: U2OS BacMam hERG, FluxOR thallium flux fluorescence; series mostly up to 46.1 µM
Summary of the method: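 Blockade is seen as reduced FluxOR thallium-flux fluorescence in U2OS cells expressing hERG from a BacMam construct, in Opti-MEM with 2% FCS. Concentration-response data fitted to the Hill equation for AC50.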

| Compound | Potency |
| --- | --- |
| Cc1cc(NC(=O)C2=C(O)c3ccccc3S(=O)(=O)N2C)no1 | inactive |
| COc1cc(C(=O)NCCCCCC(=O)O)cc(OC)c1OC | inactive |
| NS(=O)(=O)c1ccc(NC(=O)CCC(=O)O)cc1 | inactive |
| CCc1cccc(CC)c1NC(=O)CN(CC(=O)O)CC(=O)O | inactive |
| COC(=O)c1cccnc1 | inactive |
| Cn1c(=O)c2c(ncn2CCO)n(C)c1=O | inactive |
| O=C(O)c1ccccc1OP(=O)(O)O | inactive |
| CC(=O)SC[C@@H](Cc1ccccc1)C(=O)NCC(=O)OCc1ccccc1 | inactive |
| CN1CCN(C(=O)C2CCCCC2)CC1 | inactive |
| CCCCCOC(=O)Nc1nc(=O)n([C@@H]2O[C@H](C)[C@@H](O)[C@H]2O)cc1F | inactive |
| Cc1ccc(S(=O)(=O)NC(=O)NC2CCCCC2)cc1 | inactive |
| NNC(=O)CP(=O)(c1ccccc1)c1ccccc1 | inactive |
| O=C(O)Cc1ccc(CCNS(=O)(=O)c2ccc(Cl)cc2)cc1 | inactive |
| COc1ccc(NS(=O)(=O)c2ccc(N)cc2)nn1 | inactive |
| CN1C[C@@H]2C[C@H]1CN2c1cc2c(cc1F)c(=O)c(C(=O)O)cn2C1CC1 | inactive |
| C[C@H]1COc2c(C3(N)CC3)c(F)cc3c(=O)c(C(=O)O)cn1c23 | inactive |
| CNc1c2c(nn1C)CCCC2 | inactive |
| CC(C)c1cc2c(cc1S(=O)(=O)O)[C@@]1(C)CCC[C@@](C)(C(=O)O)[C@@H]1CC2 | inactive |

| Compound | Potency |
| --- | --- |
| Cc1ccc(S(=O)(=O)NC(=O)NC2CCCCCCC2)cc1 | inactive |
| CNCc1ccccc1 | inactive |
| CCOC(=O)[C@H](CCc1ccccc1)N[C@@H](C)C(=O)N1Cc2cc(OC)c(OC)cc2C[C@H]1C(=O)O | inactive |
| CCCCCCCCCCOc1cc2c(=O)c(C(=O)OCC)c[nH]c2cc1OCC | inactive |
| O=C(NCC(O)CO)c1c(I)c(C(=O)NCC(O)CO)c(I)c(N(CCO)C(=O)CO)c1I (centres undefined) | inactive |
| CC(=O)Oc1cccc(C)c1 | inactive |
| CO[C@@]1(NC(=O)C(C(=O)O)c2ccc(O)cc2)C(=O)N2C(C(=O)O)=C(CSc3nnnn3C)CO[C@@H]21 (some centres undefined) | inactive |
| O=C(NCN1CCOCC1)c1cnccn1 | inactive |
| Cc1ccccc1N=Nc1ccc(N=Nc2c(O)ccc3ccccc23)c(C)c1 | inactive |
| CC1CCc2cc(F)cc3c(=O)c(C(=O)O)cn1c23 (centres undefined) | inactive |
| O=C(O)c1ccc[n+]([O-])c1 | inactive |
| C/C(=C(\CCO)SS/C(CCO)=C(\C)N(C=O)Cc1cnc(C)nc1N)N(C=O)Cc1cnc(C)nc1N | inactive |
| CCCCCC(C)N (centres undefined) | inactive |
| CCOc1cc(NC(C)=O)ccc1C(=O)OC | inactive |
| Cc1cc(OI)c(C(C)C)cc1-c1cc(C(C)C)c(OI)cc1C | inactive |
| O=C1CC[C@@H](C(=O)O)N1 | inactive |
| COc1ccc(-c2cc(=O)c3c(O)cc(O[C@@H]4O[C@H](CO[C@@H]5O[C@@H](C)[C@H](O)[C@@H](O)[C@H]5O)[C@@H](O)[C@H](O)[C@H]4O)cc3o2)cc1O | inactive |

Biological target: Luciferin 4-monooxygenase (Photinus pyralis) (UniProt P08659)
Sequence (P08659 whole entry, looked up): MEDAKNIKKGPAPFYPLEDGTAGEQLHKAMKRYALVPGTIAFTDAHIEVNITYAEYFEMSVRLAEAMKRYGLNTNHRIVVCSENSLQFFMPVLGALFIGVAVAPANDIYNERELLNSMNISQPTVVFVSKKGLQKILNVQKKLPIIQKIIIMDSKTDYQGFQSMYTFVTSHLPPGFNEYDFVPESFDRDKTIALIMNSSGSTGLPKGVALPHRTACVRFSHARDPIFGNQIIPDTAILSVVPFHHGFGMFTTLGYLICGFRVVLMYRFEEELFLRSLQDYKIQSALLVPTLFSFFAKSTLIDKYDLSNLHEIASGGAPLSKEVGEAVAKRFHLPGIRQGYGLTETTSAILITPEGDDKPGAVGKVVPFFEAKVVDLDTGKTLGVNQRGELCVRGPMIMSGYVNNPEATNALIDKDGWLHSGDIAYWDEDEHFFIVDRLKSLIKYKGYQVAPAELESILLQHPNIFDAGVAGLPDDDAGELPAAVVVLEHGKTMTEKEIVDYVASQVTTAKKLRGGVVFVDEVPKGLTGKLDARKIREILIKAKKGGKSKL
Assay: Biochemical firefly luciferase enzyme assay for NPC (AID 624030);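 note: purified P. pyralis luciferase at 10 nM with luciferin and ATP substrate; nearly all actives have a fitted effect of over 70% in size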
Conditions: purified P. pyralis luciferase, luminescence, 5 min; series mostly up to 58.6 µM
Summary of the method: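 Purified P. pyralis luciferase at 10 nM in 50 mM Tris Acetate (final), luminescence read within 5 minutes of enzyme addition to compounds. Activity normalised to PTC124 versus DMSO; concentration-response curves classed by r2, magnitude and activity.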

| Compound | Potency |
| --- | --- |
| Cc1cc(NC(=O)C2=C(O)c3ccccc3S(=O)(=O)N2C)no1 | inactive |
| COc1cc(C(=O)NCCCCCC(=O)O)cc(OC)c1OC | inactive |
| NS(=O)(=O)c1ccc(NC(=O)CCC(=O)O)cc1 | inactive |
| CCc1cccc(CC)c1NC(=O)CN(CC(=O)O)CC(=O)O | inactive |
| COC(=O)c1cccnc1 | inactive |
| Cn1c(=O)c2c(ncn2CCO)n(C)c1=O | inactive |
| O=C(O)c1ccccc1OP(=O)(O)O | inactive |
| CC(=O)SC[C@@H](Cc1ccccc1)C(=O)NCC(=O)OCc1ccccc1 | inactive |
| CN1CCN(C(=O)C2CCCCC2)CC1 | inactive |
| Cc1ccc(S(=O)(=O)NC(=O)NC2CCCCC2)cc1 | inactive |
| NNC(=O)CP(=O)(c1ccccc1)c1ccccc1 | inactive |
| O=C(O)Cc1ccc(CCNS(=O)(=O)c2ccc(Cl)cc2)cc1 | inactive |
| COc1ccc(NS(=O)(=O)c2ccc(N)cc2)nn1 | inactive |
| CN1C[C@@H]2C[C@H]1CN2c1cc2c(cc1F)c(=O)c(C(=O)O)cn2C1CC1 | inactive |
| C[C@H]1COc2c(C3(N)CC3)c(F)cc3c(=O)c(C(=O)O)cn1c23 | inactive |
| CNc1c2c(nn1C)CCCC2 | inactive |
| CC(C)c1cc2c(cc1S(=O)(=O)O)[C@@]1(C)CCC[C@@](C)(C(=O)O)[C@@H]1CC2 | inactive |
| Cc1ccc(S(=O)(=O)NC(=O)NC2CCCCCCC2)cc1 | inactive |
| CNCc1ccccc1 | inactive |
| CCCCCCCCCCOc1cc2c(=O)c(C(=O)OCC)c[nH]c2cc1OCC | inactive |
| CC(=O)Oc1cccc(C)c1 | inactive |
| O=C(NCN1CCOCC1)c1cnccn1 | inactive |
| Cc1ccccc1N=Nc1ccc(N=Nc2c(O)ccc3ccccc23)c(C)c1 | inactive |
| CC1CCc2cc(F)cc3c(=O)c(C(=O)O)cn1c23 (centres undefined) | inactive |
| O=C(O)c1ccc[n+]([O-])c1 | inactive |
| CCCCCC(C)N (centres undefined) | inactive |
| CCOc1cc(NC(C)=O)ccc1C(=O)OC | inactive |
| Cc1cc(OI)c(C(C)C)cc1-c1cc(C(C)C)c(OI)cc1C | inactive |
| O=C1CC[C@@H](C(=O)O)N1 | inactive |
